The list is not random: actives were taken first. Their share in the collection is about 7.5%.
SMN2 splice up: SMN2 splice variant enhancement. actives 2.8% (n = 210,000). Potency, µM (series often up to 46.1 µM), without a hit: top-dose activity change, positive = activation, usual class: activators. HEK293 SMN2-luciferase splicing reporter, luminescence, 30-36 h; note: % of control where 0% means no effect; nearly all actives have a fitted effect of over 55% in size
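qHTS luciferase splicing reporter: luminescence rises when SMN2 exon 7 is included in transfected HEK293 cells. Compound exposure lasted 30-36 h at 37C, with 4.5 mM final sodium butyrate as control, followed by a ONE-Glo read.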
NPC1 promoter act: activates the NPC1 promoter. Huh7 NPC1 promoter luciferase reporter, 24 h. Potency, µM (highest dose often 9.22 µM), without a hit: top-dose activation, hits mostly activators. actives 2.4% (n = 320,000). AID 485313; note: % of control where 0% means no effect; nearly all actives have a fitted effect of over 60% in size
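Luminescence read-out of NPC1 promoter-driven luciferase in stably transfected Huh7 cells; compounds delivered in DMSO and left 24 h at 37C, 5% CO2, qHTS titration format.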
ELG1 genotox: inducers of genotoxicity in HEK293T ELG1-luciferase cells. AID 504466. HEK293T ELG1-luciferase reporter, luminescence, 16 h. actives 1.3% (n = 330,000). Potency, µM (series often up to 46 µM), without a hit: top-dose activity change, positive = activation, usual class: activators; note: % of control where 0% means no effect; nearly all actives have a fitted effect of over 60% in size
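ELG1-luciferase HEK293T cells, 2,000/well; compound pinned in; 16 hr, 37 °C, 5% CO2; ONE-Glo, 30 min RT; luminescence on CCD imager.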
FLuc counter: inhibits or activates purified firefly luciferase, miR-21 counter-screen; actives 6.9% (n = 360,000); Potency, µM (top dose mostly 57.5 µM), inactives show at the top dose activity change, negative = inhibition, hits mostly inhibitors; purified FLuc, Km substrates, luminescence inhibition; AID 588342;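 note: plate controls were vehicle for no effect and reference inhibitor for full effect; nearly all actives have a fitted effect of over 55% in size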
Target sequence (P08659 whole entry, looked up): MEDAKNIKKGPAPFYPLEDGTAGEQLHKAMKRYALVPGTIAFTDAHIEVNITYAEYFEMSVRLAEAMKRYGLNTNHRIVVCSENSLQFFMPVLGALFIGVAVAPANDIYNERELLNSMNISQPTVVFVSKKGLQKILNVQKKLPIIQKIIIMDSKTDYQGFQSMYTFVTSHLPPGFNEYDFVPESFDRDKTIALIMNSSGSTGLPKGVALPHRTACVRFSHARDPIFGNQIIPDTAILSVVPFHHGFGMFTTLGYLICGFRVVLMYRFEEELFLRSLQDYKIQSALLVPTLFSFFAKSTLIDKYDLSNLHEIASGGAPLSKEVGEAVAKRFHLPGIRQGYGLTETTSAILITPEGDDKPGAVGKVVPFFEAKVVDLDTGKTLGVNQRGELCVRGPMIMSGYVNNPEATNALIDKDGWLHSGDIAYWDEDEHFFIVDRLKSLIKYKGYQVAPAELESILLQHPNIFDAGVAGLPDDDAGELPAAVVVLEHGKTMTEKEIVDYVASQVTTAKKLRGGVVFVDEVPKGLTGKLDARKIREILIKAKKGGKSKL
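Purified P. pyralis luciferase, 10 nM final, with Km-level 10 uM D-luciferin and 10 uM ATP in 50 mM Tris acetate pH 7.5, 10 mM Mg acetate, 0.01% Tween-20, 0.05% BSA; 6-point qHTS titration about 60 µM downward; luminescence read.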
Rab9 promoter act: Rab9 promoter activation. Potency, µM (titrated, usually from 9.22 µM), inactives show at the top dose activation, negative = inhibition, usual class: activators. Huh7 Rab9 promoter-luciferase reporter, luminescence, 24 h. AID 485297. actives 2.8% (n = 320,000); note: % of control where 0% means no effect; nearly all actives have a fitted effect of over 60% in size
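Using Huh7 cells stably transfected with Rab9 promoter–luciferase, compounds were incubated 24 h at 37 °C, 5% CO2; luciferase luminescence was read 10 min after reagent addition.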
Starred values were filed as active, the others as inactive; ? = inconclusive; / = not tested or not shown. Calls come from the whole dose curve; as a rule, active = well fitted curve in the direction sought with a large enough effect; inconclusive = small, poorly fitted or top-dose-only effect, or another doubt; inactive = no such curve, though single readings can be large; an effect the other way counts as inactive or inconclusive. Potency is the fitted concentration of half-maximal effect.

SMILES | SMN2 splice up | NPC1 promoter act | ELG1 genotox | FLuc counter | Rab9 promoter act
COc1ccc(/C=N/NC(=O)CNC(=O)c2cccs2)cc1 | 11% | -5% | 14% | 15µM* | 18%
CCCCCCC(=O)c1c(C)[nH]c(C(=O)OCC)c1C | ? | 26% | 14µM* | ? | 27%
O=C(COC(=O)c1ccccc1SCC(=O)NC1CCS(=O)(=O)C1)NC1CCS(=O)(=O)C1 (configuration not stated) | 4% | -2% | -5% | 8% | -8%
COc1cccc(C(=O)C2CN(c3ccccc3)CC2c2ccc(Cl)cc2)c1 (configuration not stated) | -26% | 1% | -8% | 19µM* | -6%
O=C(OCc1c(Cl)cccc1Cl)c1cnccn1 | -6% | 2% | -1% | 1% | 0%
COc1ccc(Nc2nc(C)cc(=O)[nH]2)cc1 | -6% | -4% | 2% | 3% | 0%
CC1CCc2sc(C(=O)NC3CCCCC3)cc2C1 (configuration not stated) | / | 1.8µM* | ? | ? | 3.5µM*
O=C(/C=C\NCC(=O)c1ccccc1)c1ccc2ccccc2c1 | / | 17% | 10% | 27µM* | 16%
Cc1ccc2c(c1)sc1nc(-c3cc4ccccc4oc3=O)cn12 | -12% | / | / | 0.43µM* | /
Cc1ccc(-c2cc(C(F)(F)F)c(C#N)c(SCC(=O)Nc3ccccc3F)n2)cc1 | 12% | / | / | 3% | /
CCOc1ccc2nc3sc(C(=O)N4CCN(C)CC4)c(N)c3cc2c1 | 17% | -3% | ? | 11µM* | 25%
CC(C)CSC1=NSC2=NC(=O)/C(=C\c3coc4ccccc4c3=O)C(=N)N12 | 21% | 1% | 0% | 17µM* | -1%
O=C(O)c1cc(-c2cccc([N+](=O)[O-])c2)nc2ccccc12 | / | 1% | 2% | 19µM* | -3%
O=C(Cc1ccccc1[N+](=O)[O-])NNC(=O)Nc1ccc2c(c1)OCO2 | / | 0% | 1% | 0% | -1%
CC(C)c1ccc(NC(=S)N2CCN(C)CC2)cc1 | / | 20% | ? | ? | 26%
CC(C)C(=O)Nc1ccc(NC(=O)c2cccs2)cn1 | 7% | ? | 18µM* | ? | ?
CCN(CC)S(=O)(=O)c1ccc(NC(=S)NC(=O)CC(C)C)cc1 | -9% | -5% | -2% | 0% | 1%
Fc1cccc(CSc2ccc(-c3cccs3)nn2)c1 | / | / | / | 9.5µM* | /
CCCCS/C(N)=N/N=C/c1ccccc1O | 3% | ? | ? | 13µM* | 3.2µM*
Cc1cc(C(=O)Nc2sc3c(c2C#N)CCC(C)C3)cs1 (configuration not stated) | 4µM* | 1.3µM* | 4.6µM* | ? | 0.56µM*
Cc1[nH]c2ccccc2c1C(=O)CSC(=S)N1CCCCC1 | 8.9µM* | ? | ? | 9.5µM* | ?
O=C(Nc1ccc(Nc2ccccc2)cc1)c1ccco1 | 13µM* | ? | 9.2µM* | 7.6µM* | 0.56µM*
NC(=O)c1ccccc1NC(=O)Nc1ccc(F)c(Cl)c1 | 18% | -2% | 5% | 9.5µM* | 0%
CCc1ccc(S(=O)(=O)/N=C2\C=C(NS(=O)(=O)c3ccccc3)C(=O)c3ccccc32)cc1 | / | 22% | ? | 15µM* | 14%
CCCCC(=O)N1CCCC(c2nc(-c3cccc(OC)c3)no2)C1 (configuration not stated) | / | ? | 14% | 17µM* | ?
SMILES | SMN2 splice up | NPC1 promoter act | ELG1 genotox | FLuc counter | Rab9 promoter act
O=C(Nc1ccc2nc(SCC(=O)N3CCOCC3)sc2c1)c1ccc(F)cc1 | / | / | / | 21µM* | /
O=C(NCCN1C(=O)C2C3C=CC(C3)C2C1=O)Nc1ccc(Br)cc1 (configuration not stated) | 11µM* | 3.2µM* | 8.2µM* | 11µM* | 2.2µM*
COc1ccc2c(c1)CC/C(=C\Nc1ccc3c(c1)OCO3)C2=O | 35µM* | 3.5µM* | 8% | 1.2µM* | 2.5µM*
c1ccc2c(c1)Cc1cc3cc4c(cc3nc1-2)OCO4 | 0.5µM* | / | / | / | /
Cc1cc(NC(=O)c2ccc3nc(C)sc3c2)no1 | 4µM* | 0.89µM* | 9.2µM* | ? | 1.8µM*
N#CC(C(=O)Nc1cccc(Cl)c1)=C1Nc2ccccc2N1 | 27% | 11% | 4% | 4% | 2%
Cc1nn2cc(-c3ccc(Cl)cc3)cnc2c1Cl | 5.6µM* | 3.5µM* | ? | ? | 3.2µM*
Cc1ccc(NC(=O)/C(Cl)=C/c2ccccc2)cc1C | ? | 1.8µM* | ? | 0.76µM* | 2.5µM*
CCOC(=O)N1CCN(C(=O)c2cc(COc3cccc(C(F)(F)F)c3)on2)CC1 | / | 3.2µM* | ? | 15µM* | 2.8µM*
CCc1ccc2oc(-c3cc(N)cc(C)c3O)nc2c1 | ? | 6% | ? | ? | ?
CCCCOc1ccc(N=Cc2cccs2)cc1 | -4% | 1% | 3% | 5.4µM* | 1%
CCOC(=O)c1nnn(CC(=O)N2N=C(c3cccc4ccccc34)CC2c2ccccc2)c1C(=O)OCC (configuration not stated) | -7% | -6% | -3% | 7% | 2%
CSc1ncc(CN2CCN(C(C)C)C(CCO)C2)cn1 (configuration not stated) | / | 0% | 2% | 1% | -2%
O=C(/C=C/c1ccc2c(c1)OCO2)N1CCN(c2ccc(Cl)cc2)CC1 | -36% | -1% | 2% | -3% | -2%
CC1=C(c2ccc(C)c(C)c2)S(=O)(=O)N(Cc2ccc(C(=O)NCc3ccccc3F)cc2)C1=O | 3% | / | / | -4% | /
CCOC(=O)C1CCN(C(=O)/C=C/c2ccccc2)CC1 | 11µM* | 1.4µM* | 14% | 24µM* | 1.1µM*
CC(C)C(OC(=O)c1ccccc1)c1nccc2ccccc12 (configuration not stated) | / | ? | ? | 17µM* | ?
N#C/C(=C(/O)c1ccc2c(c1)OCO2)c1nc2cc(C(F)(F)F)ccc2s1 | / | -5% | -8% | 17µM* | -3%
COc1ccccc1C(=O)NC(=O)COC(=O)C1CCC1 | / | -3% | -4% | 8.5µM* | 0%
CN(C)/C=C/c1c([N+](=O)[O-])c2ccc(O)cc2n1-c1ccccc1 | / | 1% | -8% | -10% | -5%
NC(=NCCc1c[nH]c2ccccc12)NS(=O)(=O)c1ccc2ccccc2c1 | -60% | -4% | -3% | 1% | -6%
CCCn1c(=S)[nH]c2sc3c(c2c1=O)CCCC3 | / | 0% | -16% | 15µM* | 2%
CCN(c1ccccc1)S(=O)(=O)c1ccc(OC)c(NC(=O)Cc2ccccc2OC)c1 | / | -7% | -1% | 0% | -6%
O=C(NC1=NCCS1)c1ccc(-c2ccc(Cl)cc2)o1 | 13µM* | 2µM* | 2.1µM* | 1.9µM* | 2µM*
O=C(/C=C/c1ccccc1)Nc1ccc(NC(=O)c2cccs2)cc1 | / | 1% | ? | 4% | -2%

Bioassay records as filed in PubChem.
